Our source for the Potency and outcome values is PubChem BioAssay (Tox21).

Each structure is given as a SMILES string. Results filed as inconclusive are left out. Active and inactive are the calls of the source. Unless noted, the call rests on the fitted dose curve; in most records, active means well fitted curve in the direction sought with a large enough effect in the repeat runs; inconclusive means weak or mixed curves; inactive means no such curve, though single readings can be large; an effect the other way counts as inactive or inconclusive.

The nature of experiment [1]: A CellTox Green Cytotoxicity Assay to monitor cytotoxicity in HepG2 cells - 32 hour (AID 1224883). Further: nearly all actives have a fitted effect of over 50% in size. Further: potency means the concentration at half of the fitted maximal effect. The essentials:
(§1)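 HepG2 cells were seeded together with the CellTox Green dye at 600 cells/well, left 5 h at 37 C/5% CO2, then given compounds in DMSO. Fluorescence from dye bound to dead-cell DNA was read repeatedly over 40 h of treatment at 37 C.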

The nature of experiment [2]: qHTS RealTime-Glo MT Cell Viability Assay in HepG2 cells - 16 hour (AID 1224885). Further: nearly all actives have a fitted effect of over 50% in size. The gist of the method: (§2)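 Cell number in HepG2 cultures estimated from NanoLuc luminescence generated by metabolic reduction of a prosubstrate by living cells. The homogeneous, nonlytic format allowed repeated reads at 0, 8, 16, 24, 32 and 40 h of compound exposure.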
Experiment [3] in a line: qHTS RealTime-Glo MT Cell Viability Assay in HEK293 cells - 24 hour (AID 1224886). Further: top concentration of the series differs between compounds; nearly all actives have a fitted effect of over 50% in size. The gist of the method: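 Homogeneous bioluminescent viability format in HEK293 cells (600 cells/well). Following 5 h at 37 C/5% CO2, 23 nL compound was pintooled; the signal was measured repeatedly during 40 h incubation.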
A short description of experiment [4]: qHTS RealTime-Glo MT Cell Viability Assay in HEK293 cells - 8 hour (AID 1224887). Further: top concentration of the series differs between compounds; nearly all actives have a fitted effect of over 50% in size. The essentials:
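HEK293 cells mixed with RealTime-Glo reagents (NanoLuc plus cell-permeant prosubstrate) at 600 cells/well, preincubated 5 h at 37 C/5% CO2, then given 23 nL compound in DMSO. Nonlytic luminescence from viable cells was read at 0, 8, 16, 24, 32 and 40 h.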

A short description of experiment [5]: A CellTox Green Cytotoxicity Assay to monitor cytotoxicity in HEK293 cells - 16 hour (AID 1224888). Further: nearly all actives have a fitted effect of over 35% in size. The essentials: (§3)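 HEK293 cells premixed with CellTox Green dye were seeded at 600 cells/well and left 5 h at 37 C/5% CO2 before pin transfer of 23 nL compound in DMSO. Fluorescence from dye bound to dead-cell DNA was read during 40 h treatment.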
The nature of experiment [6]: qHTS RealTime-Glo MT Cell Viability Assay in HepG2 cells - 0 hour (AID 1224889). Further: nearly all actives have a fitted effect of over 50% in size. The essentials: as §2
A short description of experiment [7]: A CellTox Green Cytotoxicity Assay to monitor cytotoxicity in HepG2 cells - 8 hour (AID 1224890). Further: nearly all actives have a fitted effect of over 45% in size. The essentials:
as §1

The nature of experiment [8]: qHTS assay to identify small molecule antagonists of the estrogen receptor alpha (ER-alpha) signaling pathway using the BG1 cell line in the presence of 0.1 nM 17-beta-estradiol - cell viability counter screen (AID 1259241). Further: nearly all actives have a fitted effect of over 40% in size. The gist of the method:
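Estradiol-stimulated (0.1 nM) VM7Luc4E2 cells exposed to compounds 22 hr; viability measured by fluorescence of cleaved CellTiter-Fluor substrate after 30 min.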

Experiment [9] can be described thus: qHTS assay to identify small molecule antagonists of the androgen receptor (AR) signaling pathway using the MDA cell line in the presence of 0.5 nM R1881 - cell viability counter screen (AID 1259242). Further: nearly all actives have a fitted effect of over 45% in size. The essentials:
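MDA-kb2 cells (human breast carcinoma, stably carrying MMTV-luciferase reporter) were exposed to compounds with 0.5 nM R1881 (final) for 16 hr at 37C, 0% CO2; viability then read as live-cell protease fluorescence (CellTiter-Fluor, 30 min) in the same wells.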

The target in experiment [10] is Estrogen receptor (Homo sapiens) (UniProt P03372). In words: qHTS assay to identify small molecule antagonists of the estrogen receptor alpha (ER-alpha) signaling pathway using the BG1 cell line in the presence of 0.1 nM 17-beta-estradiol (AID 1259244). Further: nearly all actives have a fitted effect of over 50% in size. The gist of the method: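 VM7Luc4E2 cells (endogenous full-length ER-alpha, stable 4xERE-luciferase) were grown 5 days in phenol red-free medium with charcoal-stripped FBS, then exposed 22 h at 37C to compounds plus 0.1 nM (final) 17beta-estradiol; ONE-Glo luminescence read-out.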

Experiment [11] can be described thus: qHTS assay to identify small molecule phospholipidosis (PLD) inducers (AID 1259344; active means well fitted curve in the direction sought with a large enough effect; an effect the other way counts as inactive or inconclusive). The essentials:
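HepG2 cells on collagen I, attached 4 h at 37 C, were co-treated with compound and LipidTOX Red dye for 24 h at 37 C, then fixed with paraformaldehyde plus Hoechst 33342 and imaged by high-content microscopy for phospholipid accumulation.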

A short description of experiment [12]: qHTS assay to identify small molecule HDAC inhibitors (AID 1259364). Further: top concentration of the series differs between compounds; nearly all actives have a fitted effect of over 45% in size. The essentials: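 Wild-type HCT-116 cells were plated overnight, exposed to compounds for 2 h at 37 °C, then given HDAC-Glo class I/II luminogenic reagent for 30 min at room temperature before luminescence was read.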
Experiment [13] is described as follows: qHTS assay to identify small molecule HDAC inhibitors - cell viability counter screen (AID 1259365). The gist of the method:
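After overnight seeding at 1,500 cells per well, wild-type HCT-116 cultures took up compounds in DMSO for 2hr at 37 C. Viable cell content came from luminescence with CellTiter-Glo.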

Experiment [14] is described as follows: qHTS assay to identify small molecule agonists of the sonic hedgehog signaling (Shh) pathway - cell viability counter screen (AID 1259366). Further: nearly all actives have a fitted effect of over 50% in size. The gist of the method:
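Same-well cytotoxicity read. Gli1-Luc reporter 3T3 cells; compounds 24hr, 37C/5% CO2; CellTiter-Fluor fluorescence.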

Experiment [15] is described as follows: qHTS assay to identify small molecule antagonists of the sonic hedgehog signaling (Shh) pathway - cell viability counter screen (AID 1259367). Further: nearly all actives have a fitted effect of over 55% in size. The gist of the method:
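NIH/3T3-derived Gli1-Luc reporter cells (2,000 per well) rested 4 hr at 37 C, then received DMSO compounds plus conditioned medium. After 23 hr of treatment, CellTiter-Fluor was added for 1 hr at 37C and fluorescence read.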

A short description of experiment [16]: qHTS assay to identify small molecule agonists of the sonic hedgehog signaling (Shh) pathway (AID 1259368; calls by dose curve; further: series mostly up to about 92 µM; nearly all actives have a fitted effect of over 15% in size). The gist of the method:
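NIH/3T3-derived 3T3Gli1-Luc cells carrying a stably integrated Gli1 response element–firefly luciferase reporter were plated, left 4 hr at 37 C, then given compounds in DMSO for 24 hr. Luminescence was read 30 min after adding luciferase reagent.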

Experiment [17] in a line: A CellTox Green Cytotoxicity Assay to monitor cytotoxicity in HEK293 cells - 8 hour (AID 1224884). Further: nearly all actives have a fitted effect of over 35% in size. The essentials: as §3
Experiment [18] can be described thus: A CellTox Green Cytotoxicity Assay to monitor cytotoxicity in HepG2 cells - 0 hour (AID 1224882). Further: nearly all actives have a fitted effect of over 35% in size. The essentials: as §1

Chain of Estrogen receptor (Homo sapiens) (P03372 whole entry, looked up): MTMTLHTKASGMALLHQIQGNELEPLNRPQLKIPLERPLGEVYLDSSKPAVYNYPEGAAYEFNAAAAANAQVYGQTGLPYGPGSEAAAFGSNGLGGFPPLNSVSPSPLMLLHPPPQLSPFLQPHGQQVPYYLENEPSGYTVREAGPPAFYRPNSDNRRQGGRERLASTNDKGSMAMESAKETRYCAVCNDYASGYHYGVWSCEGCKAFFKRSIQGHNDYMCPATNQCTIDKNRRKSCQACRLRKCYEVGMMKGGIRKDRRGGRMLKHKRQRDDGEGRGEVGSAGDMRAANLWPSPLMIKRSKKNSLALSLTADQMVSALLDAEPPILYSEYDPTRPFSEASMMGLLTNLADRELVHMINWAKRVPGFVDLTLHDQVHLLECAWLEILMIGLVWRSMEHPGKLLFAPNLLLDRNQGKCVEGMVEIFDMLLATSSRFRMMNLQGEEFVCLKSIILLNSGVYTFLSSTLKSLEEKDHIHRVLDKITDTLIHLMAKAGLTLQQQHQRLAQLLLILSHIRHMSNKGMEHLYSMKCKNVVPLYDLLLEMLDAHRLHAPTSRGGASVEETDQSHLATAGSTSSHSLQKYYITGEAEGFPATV

On to `CCN(CC)CCc1nc(-c2ccccc2)no1`, for which the Potency result in experiment [1], in experiment [2], in experiment [3], in [4], in experiment [5] and in experiment [6] was “inactive” each time. Also, the Potency result in experiment [7], in [8], in experiment [9], in experiment [10], in experiment [11] and in experiment [12] was “inactive” each time. Further, the Potency entry in experiment [14] and in [15] was “inactive” each time. Moreover, the compound was classed as inactive in [13] and in experiment [16].
In the case of `CC(=O)/C=C/C1C(C)=CCCC1(C)C` (stereo unspecified), the Potency result in experiment [1], in experiment [17], in experiment [2], in experiment [3], in experiment [4] and in experiment [5] was “inactive” throughout. Also, the Potency entry in experiment [6], in experiment [7], in [8], in experiment [9], in [10] and in [12] was “inactive” throughout. The Potency result in experiment [14] and in experiment [15] was “inactive” each time. The compound was called inactive in [13] and in [16].
`Oc1ccc(O)c2c(O)cccc12`: the Potency entry in experiment [1], in experiment [2], in experiment [3], in experiment [6], in experiment [7] and in experiment [8] was “inactive” throughout. Further, the Potency entry in [9], in experiment [10], in experiment [12], in experiment [14] and in [15] was “inactive” each time. Also, the result in experiment [13] and in [16] was inactive.
Turning to `CCCCCCCC/C=C\CCCCCCCC(N)=O`, the Potency entry in experiment [2], in [4], in [5], in experiment [6], in experiment [7] and in [8] was “inactive” throughout. The Potency entry in experiment [9], in [12], in experiment [14] and in experiment [15] was “inactive” throughout. Further, the result in experiment [13] and in experiment [16] was inactive.
`C=CC(C)(CCC=C(C)C)OC(=O)c1ccccc1` (stereo unspecified): the Potency result in [18], in experiment [1], in experiment [2], in experiment [3], in experiment [4] and in experiment [6] was “inactive” throughout. In addition, the Potency result in experiment [7], in experiment [8], in [9], in experiment [12], in experiment [14] and in experiment [15] was “inactive” each time. Besides, the outcome in experiment [13] and in [16] was inactive.
Turning to `COC(=O)C(C)=O`, the Potency entry in experiment [18], in experiment [17], in experiment [2], in [3], in experiment [5] and in experiment [6] was “inactive” throughout. Besides, the Potency result in experiment [7], in [8], in experiment [9], in experiment [10], in experiment [12] and in [14] was “inactive” throughout. The Potency entry in [15] was “inactive”. For the same compound, the compound was called inactive in experiment [16].
Turning to `CC(=O)CC(=O)c1ccccc1`, the Potency result in experiment [18], in [2], in experiment [4], in [5], in experiment [6] and in experiment [7] was “inactive” in each case. The Potency result in experiment [8], in [9], in [10], in experiment [12] and in experiment [14] was “inactive” throughout. Also, the outcome in experiment [16] was inactive.
Consider `ClC(Cl)(Cl)c1ccc(C(Cl)(Cl)Cl)cc1`, for which the Potency entry in experiment [18], in experiment [17], in experiment [2], in experiment [3], in experiment [4] and in experiment [5] was “inactive” in each case. Moreover, the Potency entry in [6], in experiment [7], in experiment [8], in experiment [9], in experiment [10] and in experiment [12] was “inactive” throughout. In addition, the Potency result in [14] and in [15] was “inactive” throughout. Moreover, the outcome in experiment [13] and in experiment [16] was inactive.
For the compound `CCOC(=O)[C@H](CCc1ccccc1)N[C@H]1CCc2ccccc2N(CC(=O)O)C1=O`, the Potency entry in [18], in [5], in experiment [8], in [12] and in [14] was “inactive” each time. Also, in experiment [1], the Potency is 26.8 µM (active). Besides, the result in experiment [13] and in experiment [16] was inactive.
